Among the data in ChEMBL document CHEMBL1961873, “Compounds: GSK PKIS; Assays: Nanosyn kinase panel” (2012) are inhibition values, retold here.

Experiment [1] has as its target Tyrosine-protein kinase Fyn (Homo sapiens) (UniProt P06241). As to conditions: at 1 µM.
In experiment [2] the target is Tyrosine-protein kinase HCK (Homo sapiens) (UniProt P08631). As to conditions: at 0.1 µM.
Experiment [3] shares this target. As to conditions: at 1 µM.
The target in experiment [4] is Insulin-like growth factor 1 receptor (Homo sapiens) (UniProt P08069). Particulars: at 0.1 µM.
Experiment [5] has the same target. As to conditions: at 1 µM.
The target of experiment [6] is Insulin receptor (Homo sapiens) (UniProt P06213). As to conditions: at 0.1 µM.
Chain of Insulin receptor (Homo sapiens) (P06213 28-758 limits assumed): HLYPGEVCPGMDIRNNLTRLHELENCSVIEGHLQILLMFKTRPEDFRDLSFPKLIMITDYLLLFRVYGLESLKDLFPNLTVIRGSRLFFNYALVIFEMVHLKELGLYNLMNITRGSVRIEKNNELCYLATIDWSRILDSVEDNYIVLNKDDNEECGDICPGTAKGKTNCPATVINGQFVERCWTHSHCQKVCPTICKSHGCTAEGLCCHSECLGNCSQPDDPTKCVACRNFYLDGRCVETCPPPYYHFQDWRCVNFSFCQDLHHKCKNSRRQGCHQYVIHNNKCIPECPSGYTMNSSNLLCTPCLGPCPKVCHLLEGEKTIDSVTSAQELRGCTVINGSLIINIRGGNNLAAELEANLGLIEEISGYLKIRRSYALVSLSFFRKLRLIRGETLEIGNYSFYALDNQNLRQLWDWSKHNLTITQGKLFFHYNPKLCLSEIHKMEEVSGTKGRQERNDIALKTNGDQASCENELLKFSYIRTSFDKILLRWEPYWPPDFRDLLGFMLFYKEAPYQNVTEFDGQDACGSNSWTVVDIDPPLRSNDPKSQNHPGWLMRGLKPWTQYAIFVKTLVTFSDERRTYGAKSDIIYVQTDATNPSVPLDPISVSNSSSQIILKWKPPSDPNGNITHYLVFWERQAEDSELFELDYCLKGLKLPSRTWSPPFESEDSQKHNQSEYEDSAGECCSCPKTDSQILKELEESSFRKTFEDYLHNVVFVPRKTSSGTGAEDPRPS
Chain of Insulin receptor (Homo sapiens) (P06213 763-1382 limits assumed): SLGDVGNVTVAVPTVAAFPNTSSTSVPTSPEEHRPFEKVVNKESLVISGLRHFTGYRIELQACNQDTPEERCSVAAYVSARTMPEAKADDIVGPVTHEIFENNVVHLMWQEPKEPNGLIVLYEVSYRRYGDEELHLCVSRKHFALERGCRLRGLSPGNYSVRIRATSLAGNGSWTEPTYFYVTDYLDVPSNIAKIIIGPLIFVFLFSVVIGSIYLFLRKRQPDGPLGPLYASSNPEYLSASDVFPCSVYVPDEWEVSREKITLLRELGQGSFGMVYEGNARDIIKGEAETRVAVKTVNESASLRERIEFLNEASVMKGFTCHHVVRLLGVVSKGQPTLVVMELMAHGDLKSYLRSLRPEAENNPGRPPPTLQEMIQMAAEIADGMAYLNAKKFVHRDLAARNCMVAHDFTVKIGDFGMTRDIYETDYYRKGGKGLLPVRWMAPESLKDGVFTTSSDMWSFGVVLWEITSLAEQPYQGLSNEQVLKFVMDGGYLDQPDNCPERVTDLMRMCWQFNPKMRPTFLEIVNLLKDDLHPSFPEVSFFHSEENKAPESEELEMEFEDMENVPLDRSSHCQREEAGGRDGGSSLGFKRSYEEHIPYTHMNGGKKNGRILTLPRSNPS
Experiment [7] shares this target. As to conditions: at 1 µM.
Experiment [8] deals with Insulin receptor-related protein (Homo sapiens) (UniProt P14616). As to conditions: at 0.1 µM.
Chain of Insulin receptor-related protein (Homo sapiens) (P14616 27-742 limits assumed): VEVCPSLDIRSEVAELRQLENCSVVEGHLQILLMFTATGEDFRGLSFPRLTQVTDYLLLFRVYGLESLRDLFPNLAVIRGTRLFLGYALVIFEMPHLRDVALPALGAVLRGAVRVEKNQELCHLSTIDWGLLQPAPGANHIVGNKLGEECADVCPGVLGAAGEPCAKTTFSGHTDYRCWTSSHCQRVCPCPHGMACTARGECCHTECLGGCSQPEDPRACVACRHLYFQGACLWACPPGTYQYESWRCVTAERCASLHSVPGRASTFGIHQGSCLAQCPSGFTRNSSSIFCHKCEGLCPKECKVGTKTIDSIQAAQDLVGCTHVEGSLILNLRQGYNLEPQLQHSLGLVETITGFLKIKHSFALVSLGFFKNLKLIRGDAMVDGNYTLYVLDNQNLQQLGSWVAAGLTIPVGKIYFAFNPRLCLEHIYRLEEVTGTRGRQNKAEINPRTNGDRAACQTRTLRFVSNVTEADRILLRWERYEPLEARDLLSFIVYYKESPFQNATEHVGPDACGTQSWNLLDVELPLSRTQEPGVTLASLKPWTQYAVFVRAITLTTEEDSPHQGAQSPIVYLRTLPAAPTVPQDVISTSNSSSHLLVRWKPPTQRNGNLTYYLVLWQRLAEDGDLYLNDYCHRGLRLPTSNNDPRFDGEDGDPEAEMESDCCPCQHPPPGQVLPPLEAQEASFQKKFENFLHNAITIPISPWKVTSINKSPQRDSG
Chain of Insulin receptor-related protein (Homo sapiens) (P14616 747-1297 limits assumed): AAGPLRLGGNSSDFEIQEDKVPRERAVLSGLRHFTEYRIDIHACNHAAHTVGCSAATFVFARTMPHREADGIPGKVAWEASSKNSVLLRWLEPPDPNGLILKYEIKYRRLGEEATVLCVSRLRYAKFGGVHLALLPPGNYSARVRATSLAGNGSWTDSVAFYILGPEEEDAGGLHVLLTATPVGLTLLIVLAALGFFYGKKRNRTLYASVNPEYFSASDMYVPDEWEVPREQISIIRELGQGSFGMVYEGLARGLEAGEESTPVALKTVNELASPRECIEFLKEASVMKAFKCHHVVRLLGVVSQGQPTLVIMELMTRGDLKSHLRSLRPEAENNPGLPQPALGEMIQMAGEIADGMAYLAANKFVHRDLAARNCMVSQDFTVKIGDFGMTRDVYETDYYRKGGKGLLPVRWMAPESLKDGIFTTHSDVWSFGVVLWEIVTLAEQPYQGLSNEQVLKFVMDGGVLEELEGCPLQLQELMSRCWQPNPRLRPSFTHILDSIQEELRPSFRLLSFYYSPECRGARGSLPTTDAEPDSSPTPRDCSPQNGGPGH
The target is the same in experiment [9]. As to conditions: at 1 µM.
The target of experiment [10] is T1, Tyrosine-protein kinase ITK/TSK (Homo sapiens) (UniProt Q08881).
T1 sequence (whole entry): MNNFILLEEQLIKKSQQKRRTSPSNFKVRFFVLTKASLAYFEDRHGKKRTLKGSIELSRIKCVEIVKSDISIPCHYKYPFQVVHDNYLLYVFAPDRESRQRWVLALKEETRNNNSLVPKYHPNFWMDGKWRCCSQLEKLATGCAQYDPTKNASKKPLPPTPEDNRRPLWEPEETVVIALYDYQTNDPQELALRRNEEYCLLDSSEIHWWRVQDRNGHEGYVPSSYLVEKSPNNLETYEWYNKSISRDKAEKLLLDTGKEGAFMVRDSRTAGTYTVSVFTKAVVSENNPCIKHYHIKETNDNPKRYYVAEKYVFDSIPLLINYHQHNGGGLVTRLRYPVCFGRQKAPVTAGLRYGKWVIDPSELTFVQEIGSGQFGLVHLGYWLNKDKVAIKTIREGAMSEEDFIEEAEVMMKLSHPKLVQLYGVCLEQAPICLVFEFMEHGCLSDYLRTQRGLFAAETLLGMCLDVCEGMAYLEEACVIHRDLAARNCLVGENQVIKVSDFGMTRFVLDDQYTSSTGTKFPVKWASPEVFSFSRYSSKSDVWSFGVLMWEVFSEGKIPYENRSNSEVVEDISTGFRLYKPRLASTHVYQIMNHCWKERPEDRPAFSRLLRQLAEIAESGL
Particulars: at 0.1 µM.

In experiment [11] the target is T1, Tyrosine-protein kinase ITK/TSK (Homo sapiens). Particulars: at 1 µM.
The target of experiment [12] is Tyrosine-protein kinase JAK1 (Homo sapiens) (UniProt P23458). Particulars: at 0.1 µM.
Chain of Tyrosine-protein kinase JAK1 (Homo sapiens) (P23458 whole entry): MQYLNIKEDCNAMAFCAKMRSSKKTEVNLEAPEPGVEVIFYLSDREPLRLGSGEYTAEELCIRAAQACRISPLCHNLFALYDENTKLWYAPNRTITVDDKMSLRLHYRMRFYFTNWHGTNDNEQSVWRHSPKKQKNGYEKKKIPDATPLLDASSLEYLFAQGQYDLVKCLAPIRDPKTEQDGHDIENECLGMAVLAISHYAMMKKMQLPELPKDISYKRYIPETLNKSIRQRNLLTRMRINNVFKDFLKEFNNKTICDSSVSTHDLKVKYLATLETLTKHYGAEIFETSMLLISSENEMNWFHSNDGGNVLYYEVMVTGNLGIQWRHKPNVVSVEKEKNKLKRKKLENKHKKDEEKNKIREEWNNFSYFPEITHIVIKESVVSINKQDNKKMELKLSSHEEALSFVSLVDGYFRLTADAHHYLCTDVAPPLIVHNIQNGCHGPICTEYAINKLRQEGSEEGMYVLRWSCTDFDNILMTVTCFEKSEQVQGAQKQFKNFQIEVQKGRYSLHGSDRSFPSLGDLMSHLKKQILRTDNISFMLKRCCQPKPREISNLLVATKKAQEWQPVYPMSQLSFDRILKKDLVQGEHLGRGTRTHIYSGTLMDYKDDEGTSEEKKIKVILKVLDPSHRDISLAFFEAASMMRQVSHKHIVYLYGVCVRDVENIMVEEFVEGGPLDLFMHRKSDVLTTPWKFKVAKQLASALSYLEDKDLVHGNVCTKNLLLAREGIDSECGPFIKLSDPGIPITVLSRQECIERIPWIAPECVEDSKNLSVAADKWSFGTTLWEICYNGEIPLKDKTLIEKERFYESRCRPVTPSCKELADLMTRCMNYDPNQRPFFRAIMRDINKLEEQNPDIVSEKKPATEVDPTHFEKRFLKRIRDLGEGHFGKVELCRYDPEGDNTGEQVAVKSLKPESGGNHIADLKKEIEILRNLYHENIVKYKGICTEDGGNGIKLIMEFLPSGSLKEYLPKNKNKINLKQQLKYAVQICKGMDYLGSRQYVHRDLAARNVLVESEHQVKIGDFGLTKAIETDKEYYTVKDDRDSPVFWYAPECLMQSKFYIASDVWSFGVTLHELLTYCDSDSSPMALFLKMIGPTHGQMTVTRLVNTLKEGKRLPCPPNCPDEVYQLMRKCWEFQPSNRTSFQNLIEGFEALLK
Experiment [13] shares this target. Particulars: at 1 µM.
For experiment [14], the target named is Tyrosine-protein kinase JAK2 (Homo sapiens) (UniProt O60674). Particulars: at 0.1 µM.
Experiment [15] has the same target. As to conditions: at 1 µM.
Experiment [16] has as its target T2, Tyrosine-protein kinase JAK3 (Homo sapiens) (UniProt P52333).
T2 sequence (whole entry): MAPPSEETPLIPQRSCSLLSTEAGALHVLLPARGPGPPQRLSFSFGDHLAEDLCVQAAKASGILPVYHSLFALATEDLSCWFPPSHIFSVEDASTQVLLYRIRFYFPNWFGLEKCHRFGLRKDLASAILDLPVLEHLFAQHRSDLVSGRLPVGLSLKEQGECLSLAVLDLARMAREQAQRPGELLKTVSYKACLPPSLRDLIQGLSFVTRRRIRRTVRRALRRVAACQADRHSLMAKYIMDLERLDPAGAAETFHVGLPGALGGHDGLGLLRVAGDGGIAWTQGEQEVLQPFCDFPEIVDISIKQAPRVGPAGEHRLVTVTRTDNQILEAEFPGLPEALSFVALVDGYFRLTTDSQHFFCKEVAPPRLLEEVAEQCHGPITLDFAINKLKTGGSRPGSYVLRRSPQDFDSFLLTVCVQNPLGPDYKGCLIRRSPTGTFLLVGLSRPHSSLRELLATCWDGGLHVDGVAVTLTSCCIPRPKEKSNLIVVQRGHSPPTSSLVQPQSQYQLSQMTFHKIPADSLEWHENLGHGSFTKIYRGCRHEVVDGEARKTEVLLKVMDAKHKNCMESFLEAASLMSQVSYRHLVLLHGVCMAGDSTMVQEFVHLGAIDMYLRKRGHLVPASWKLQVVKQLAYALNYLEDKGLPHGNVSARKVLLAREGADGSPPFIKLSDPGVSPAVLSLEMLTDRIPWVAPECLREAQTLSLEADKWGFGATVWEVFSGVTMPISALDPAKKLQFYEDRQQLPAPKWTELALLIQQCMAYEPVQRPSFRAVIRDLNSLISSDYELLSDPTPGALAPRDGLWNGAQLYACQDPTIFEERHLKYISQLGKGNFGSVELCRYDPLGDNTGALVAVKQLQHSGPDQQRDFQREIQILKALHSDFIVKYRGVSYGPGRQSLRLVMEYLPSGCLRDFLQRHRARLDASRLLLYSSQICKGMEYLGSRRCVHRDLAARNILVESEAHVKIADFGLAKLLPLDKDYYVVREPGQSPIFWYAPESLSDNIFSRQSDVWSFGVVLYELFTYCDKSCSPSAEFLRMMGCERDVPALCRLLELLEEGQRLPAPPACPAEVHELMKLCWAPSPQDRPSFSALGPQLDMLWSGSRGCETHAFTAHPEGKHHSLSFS
Particulars: at 0.1 µM.

Experiment [17] concerns the target T2, Tyrosine-protein kinase JAK3 (Homo sapiens). As to conditions: at 1 µM.
The target in experiment [18] is Vascular endothelial growth factor receptor 2 (Homo sapiens) (UniProt P35968). Particulars: at 0.1 µM.
For experiment [19] the target is unchanged. Particulars: at 1 µM.
Experiment [20] concerns the target Mast/stem cell growth factor receptor Kit (Homo sapiens) (UniProt P10721). As to conditions: at 0.1 µM.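 Also: values are mean inhibition of KIT, from the GSK PKIS dataset.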

Structures are written as SMILES.

Broadly, the inhibition is the relative decrease from the control value, in per cent.

Chain of Mast/stem cell growth factor receptor Kit (Homo sapiens) (P10721 whole entry): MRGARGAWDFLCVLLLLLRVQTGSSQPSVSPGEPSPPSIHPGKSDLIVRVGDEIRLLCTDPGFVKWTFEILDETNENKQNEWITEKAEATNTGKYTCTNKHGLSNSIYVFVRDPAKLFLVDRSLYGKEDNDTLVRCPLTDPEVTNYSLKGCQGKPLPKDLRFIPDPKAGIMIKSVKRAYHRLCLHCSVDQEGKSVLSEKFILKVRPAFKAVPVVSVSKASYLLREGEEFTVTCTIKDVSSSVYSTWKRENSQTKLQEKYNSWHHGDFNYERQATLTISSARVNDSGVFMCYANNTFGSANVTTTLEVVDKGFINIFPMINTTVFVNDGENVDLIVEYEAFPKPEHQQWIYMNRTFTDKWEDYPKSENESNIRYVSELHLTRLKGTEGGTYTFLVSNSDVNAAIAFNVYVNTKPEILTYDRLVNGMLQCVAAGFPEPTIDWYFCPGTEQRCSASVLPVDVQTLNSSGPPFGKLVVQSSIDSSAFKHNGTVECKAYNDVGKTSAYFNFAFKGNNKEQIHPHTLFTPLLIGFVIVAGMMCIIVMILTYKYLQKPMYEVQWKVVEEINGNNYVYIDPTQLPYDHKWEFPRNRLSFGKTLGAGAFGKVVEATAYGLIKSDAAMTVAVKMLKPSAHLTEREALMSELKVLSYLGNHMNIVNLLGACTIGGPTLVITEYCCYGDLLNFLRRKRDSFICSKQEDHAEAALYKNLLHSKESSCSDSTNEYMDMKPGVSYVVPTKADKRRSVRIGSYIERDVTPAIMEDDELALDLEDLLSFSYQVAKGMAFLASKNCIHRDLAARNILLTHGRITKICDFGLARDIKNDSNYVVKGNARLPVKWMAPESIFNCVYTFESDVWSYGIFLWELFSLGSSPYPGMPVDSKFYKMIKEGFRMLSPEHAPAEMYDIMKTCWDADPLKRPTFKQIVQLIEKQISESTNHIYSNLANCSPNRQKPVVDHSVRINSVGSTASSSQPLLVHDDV

For the molecule `N#Cc1c(NC(=O)c2ccc(F)cc2)sc2c1CCCC2`, the inhibition was 3.42% in experiment [1]; 1.68% in experiment [2]; 3.88% in experiment [3]; 0.23% in [4]; -0.52% in experiment [5]; 3.54% in experiment [6]. Further, the inhibition in experiment [7] was 2.79%; in experiment [8], -2.15%; in experiment [9] it was -0.16%; in experiment [10], 0.64%; in [11] it was 0.63%; in experiment [12], 1.63%. The inhibition was 6.11% in [13]; -0.41% in experiment [14]; 0.9% in experiment [15]; 0.53% in experiment [16]; 2.52% in experiment [17]; 4.31% in [18]. Further, the inhibition in experiment [19] amounted to 6.96%; in experiment [20] it was 6.24%.
Consider `Fc1ccc(-c2nn3ccccc3c2-c2ccncc2)cc1`, for which the inhibition in experiment [1] was 1.04%; in experiment [2] it was 1.96%; in experiment [3], 5.95%; in experiment [4], 0.6%; in experiment [5], 0.31%; in experiment [6], 1.92%. The inhibition is 4.03% in experiment [7]; -0.72% in experiment [8]; 0.71% in experiment [9]; 1.1% in [10]; 1.56% in experiment [11]; 0.87% in experiment [12]. Also, the inhibition is -0.62% in [13]; 0.36% in experiment [14]; 1.23% in [15]; -0.48% in experiment [16]; 0.18% in [17]; 3.84% in [18]. For the same molecule, the figures for the inhibition in experiment [19] and in [20] were 9.61% and 1.23%, respectively.
Take `COc1ccc(-c2cc3c(N)ncnc3o2)cc1`: the inhibition was 3.42% in [1]; -0.32% in experiment [2]; 7.05% in experiment [3]; -3.63% in experiment [4]; -0.91% in [5]; -0.41% in experiment [6]. In addition, the inhibition in experiment [7] is 2.44%; in [8], -2.87%; in experiment [9], -2.2%; in experiment [10], -0.48%; in experiment [11], 0.68%; in [12], -0.12%. Besides, the inhibition in experiment [13] is 7.71%; in [14] it was -0.86%; in [15], 3.1%; in experiment [16], -0.88%; in experiment [17] it was 0.39%; in experiment [18], 0.19%. Also, the inhibition in experiment [19] is 2.97%; in experiment [20], -0.07%.
On to `COC(=O)Nc1nc2ccc(S(=O)(=O)c3ccc(NC(=O)Nc4cc(C(F)(F)F)ccc4F)cc3)cc2[nH]1`, for which the inhibition in experiment [1] came to 1.28%; in [2], 3.3%; in experiment [3], 7.43%; in [4] it was 1.19%; in experiment [5] it was 1.62%; in experiment [6] it was 0.84%. The inhibition in experiment [7] came to 1.88%; in experiment [8], 0.18%; in experiment [9], 1.09%; in [10], 1.08%; in experiment [11] it was 2.62%; in experiment [12] it was 0.99%. Besides, the inhibition in experiment [13] is -1.29%; in experiment [14], 1.28%; in [15], 1.9%; in experiment [16], -1.12%; in experiment [17], 0.84%; in experiment [18], 4.59%. The inhibition in [19] was 6.23%; in experiment [20], 2.47%.
Consider `[O-][S+]1CCN(Cc2ccc(-c3ccc4ncnc(Nc5ccc(OCc6cccc(F)c6)c(Cl)c5)c4c3)o2)CC1`, for which the inhibition worked out at 6% in [1]; 6.09% in [2]; 9.6% in experiment [3]; 3.08% in [4]; 5.73% in experiment [5]; 5.28% in [6]. For the same molecule, the inhibition in experiment [7] is 4.61%; in experiment [8] it was 2.99%; in [9], 3.54%; in [10] it was 1.07%; in [11] it was 2.41%; in [12], 6.24%. The inhibition is 9.08% in [13]; 1.51% in [14]; 1.04% in [15]; -1.66% in experiment [16]; -0.12% in experiment [17]; 5.24% in experiment [18]. The inhibition in experiment [19] came out at 7.82%; in [20] it was 4.47%.
Regarding `CC1=C(C(=O)Nc2cc(Cl)c3[nH]ncc3c2)C(c2ccc(C(F)(F)F)cc2)CC(=O)N1` (stereo not given), the inhibition in experiment [1] was 4.45%; in experiment [2] it was 4.68%; in experiment [3], 6.23%; in experiment [4] it was 2.66%; in experiment [5], 2.67%; in [6] it was 5.06%. For the same molecule, the inhibition in experiment [7] was determined as 6.02%; in experiment [8], 0.76%; in [9], 1.79%; in [10], 1.11%; in experiment [11] it was 2.35%; in experiment [12] it was 9.58%. The inhibition in experiment [13] stood at 51.5%; in experiment [14] it was 2.99%; in [15], 29.2%; in experiment [16], 2.49%; in experiment [17] it was 42.3%; in experiment [18], 4.67%. Moreover, the inhibition in experiment [19] turned out to be 6.91%; in experiment [20], 4.2%.
Consider `c1cc(-c2cnn3nc(N4CCOCC4)ccc23)nc(NC2CC2)n1`, for which the inhibition in experiment [1] turned out to be 4.87%; in experiment [2] it was 7.14%; in experiment [3], 11.7%; in [4], 4.81%; in experiment [5], 5%; in [6], 4.73%. The inhibition was 8.56% in [7]; 2.65% in experiment [8]; 1.15% in [9]; 1.06% in [10]; 3.22% in [11]; 0.54% in experiment [12]. In addition, the inhibition is -6.96% in experiment [13]; 2.21% in experiment [14]; 1.85% in experiment [15]; -1.14% in experiment [16]; -0.05% in experiment [17]; 12.9% in experiment [18]. Further, the inhibition came to 48% in experiment [19] and 6.83% in experiment [20].
